Active and inactive are the calls of the source. The calls were made as follows: active = hit-call score of the fitted dose curve at least 0.9, where 1 is the maximum; inactive = score below 0.9.
How the values were obtained:
[1] = ATG_M_61_CIS: Attagene CIS-FACTORIAL HepG2 Assay for M61 Transcription Factor (Internal Marker) (AID 2282937); conditions: HepG2 Attagene CIS-FACTORIAL M61 internal marker reporter; actives raise or lower the signal
Method in brief: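 HepG2 cells transiently transfected with cis-element-driven multiple reporter transcription units, dosed for 24 h. Reporter mRNA measured by RT-PCR, 6-FAM primer-extension labelling, HpaI digestion and capillary electrophoresis; bidirectional fit versus DMSO baseline.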

[2] = ATG_EGR_CIS: Attagene CIS-FACTORIAL HepG2 Assay for human Early Growth Response 1 (EGR1) (AID 2282938); conditions: HepG2 Attagene CIS-FACTORIAL EGR reporter mRNA; actives raise or lower the signal
Method in brief: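 HepG2 cells transiently transfected with cis-promoter-driven multiplexed reporter transcription units; reporter mRNA measured 24 h after compound dosing by RT-PCR, 6-FAM primer extension, HpaI digestion and capillary electrophoresis. Bidirectional fit versus DMSO baseline.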

[3] = ATG_M_19_CIS: Attagene CIS-FACTORIAL HepG2 Assay for M19 Transcription Factor (Internal Marker) (AID 2282939); conditions: HepG2 Attagene CIS-FACTORIAL M19 internal marker reporter; actives raise or lower the signal
Method in brief: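 Signals come from fluorescence of labelled reporter-specific PCR fragments resolved by capillary electrophoresis, following 24 h treatment of HepG2 cells transfected with cis-promoter reporter units; activity was fitted in both directions relative to DMSO.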

[4] = ATG_ERE_CIS: Attagene CIS-FACTORIAL HepG2 Assay for Estrogen Response Element (ERE) (AID 2282940); conditions: HepG2 ERE cis-reporter, Attagene RNA transcript; actives raise or lower the signal
Method in brief: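 Fluorescence of capillary-separated, FAM-labelled reporter cDNA fragments indicates reporter mRNA levels in HepG2 cells exposed to chemicals for 24 h. Transient transfection with cis-regulated units; data fitted in both directions against DMSO.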

[5] = ATG_Ets_CIS: Attagene CIS-FACTORIAL HepG2 Assay for human Erythroblast Transformation Specific (ETS) (AID 2282941); conditions: HepG2 ETS cis-reporter transcription, actives raise or lower the signal
Method in brief: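 Multiplexed reporter transcript profiling: HepG2, 24 h treatment, total RNA to cDNA, PCR, 6-FAM labelling, HpaI cut, capillary electrophoresis. Gain- or loss-of-signal fitted against DMSO.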

[6] = molecular target: Hepatocyte nuclear factor 3-beta (Homo sapiens) (UniProt Q9Y261); assay: ATG_FoxA2_CIS: Attagene CIS-FACTORIAL HepG2 Assay for human Forkhead box A2 (FOXA2) (AID 2282942); conditions: HepG2 cis-reporter transcription factor activity, 24 h; actives raise or lower the signal
Method in brief: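 HepG2 cells transiently transfected with multiple cis-regulated reporter transcription units, dosed for 24 h. Reporter mRNA measured by RT-PCR, 6-FAM labelling, HpaI digestion and capillary electrophoresis; bidirectional fitting against DMSO baseline.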

[7] = ATG_FoxO_CIS: Attagene CIS-FACTORIAL HepG2 Assay for human Forkhead box O (FoxO) (AID 2282943); conditions: HepG2 Attagene cis-reporter, FoxO element, mRNA; actives raise or lower the signal
Method in brief: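 HepG2 cells transiently transfected with cis-promoter-driven multiple reporter transcription units; 24 h after chemical dosing, reporter mRNA quantified by RT-PCR, fluorescent primer extension, HpaI digestion and capillary electrophoresis. Bidirectional fitting versus DMSO baseline.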

[8] = ATG_GLI_CIS: Attagene CIS-FACTORIAL HepG2 Assay for human Zinc Finger Protein GLI1 (AID 2282945); conditions: HepG2, Attagene cis-factorial reporter mRNA, GLI element; actives raise or lower the signal
Method in brief: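 HepG2 cells transiently transfected with cis-promoter multiplexed reporter units report endogenous transcription factor activity. After 24 h chemical exposure, reporter mRNA was quantified by RT-PCR, 6-FAM labelling, HpaI digestion and capillary electrophoresis, with bidirectional fitting against DMSO.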

[9] = ATG_E_Box_CIS: Attagene CIS-FACTORIAL HepG2 Assay for human Enhancer Box (E-box) (AID 2282936); conditions: HepG2 E-box cis-reporter transcription, actives raise or lower the signal
Method in brief: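 Measured 24 h post-dosing in HepG2 cells transfected with multiple cis-regulated reporter units, signal being reporter mRNA induction detected by fluorescent RT-PCR with capillary electrophoresis; gain or loss fitted against DMSO.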

[10] = ATG_GATA_CIS: Attagene CIS-FACTORIAL HepG2 Assay for human GATA Binding Protein (AID 2282944); conditions: HepG2 GATA cis-element reporter, Attagene multiplex mRNA; actives raise or lower the signal
Method in brief: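 After transfecting HepG2 cells with multiple cis-regulated reporter units, chemicals are dosed for 24 h; isolated RNA undergoes RT-PCR and fluorescent labeling before capillary electrophoresis, with activity expressed against DMSO.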

Chain of Hepatocyte nuclear factor 3-beta (Homo sapiens) (Q9Y261 whole entry, looked up): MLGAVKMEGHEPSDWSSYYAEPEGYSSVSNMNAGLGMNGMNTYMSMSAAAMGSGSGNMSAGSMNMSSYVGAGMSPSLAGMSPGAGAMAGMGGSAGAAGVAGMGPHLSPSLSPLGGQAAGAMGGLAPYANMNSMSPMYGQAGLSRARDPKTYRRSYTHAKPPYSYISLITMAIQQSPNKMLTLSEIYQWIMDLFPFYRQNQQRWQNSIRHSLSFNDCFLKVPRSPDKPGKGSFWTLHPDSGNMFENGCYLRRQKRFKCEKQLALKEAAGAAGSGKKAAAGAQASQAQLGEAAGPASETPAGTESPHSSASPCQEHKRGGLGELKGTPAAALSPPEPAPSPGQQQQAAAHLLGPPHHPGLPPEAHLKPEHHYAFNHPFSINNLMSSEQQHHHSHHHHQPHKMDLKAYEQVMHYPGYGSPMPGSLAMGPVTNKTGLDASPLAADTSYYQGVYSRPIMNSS

Structure (SMILES)	outcome [1]	AC50 [2]	outcome [3]	AC50 [4]	outcome [5]	outcome [6]	outcome [7]	outcome [8]	outcome [9]	outcome [2]	outcome [10]	outcome [4]	AC50 [7]	AC50 [8]
CC(C)COC(=O)c1ccccc1C(=O)OCC(C)C	inactive	73.4 µM (active)	inactive	39.6 µM (active)	inactive	inactive	inactive	inactive	–	–	–	–	–	–
O=C(Nc1ccccc1)c1ccccc1I	inactive	–	–	30.3 µM (active)	inactive	inactive	inactive	inactive	inactive	inactive	–	–	–	–
CCCSC(=O)N(CCC)CCC	inactive	–	inactive	–	inactive	inactive	inactive	inactive	–	inactive	inactive	–	–	–
CCCCCOC(=O)c1ccccc1C(=O)OCCCCC	inactive	–	inactive	–	inactive	inactive	inactive	inactive	–	inactive	inactive	inactive	–	–
O=Cc1ccco1	inactive	–	inactive	–	inactive	inactive	inactive	inactive	–	inactive	inactive	–	–	–
CC(O)CCO (centres undefined)	inactive	–	–	–	inactive	inactive	inactive	inactive	inactive	inactive	inactive	–	–	–
CCC(C)c1ccc(O)cc1 (centres undefined)	inactive	–	–	–	inactive	inactive	inactive	inactive	inactive	inactive	inactive	–	–	–
c1ccc(NNc2ccccc2)cc1	inactive	–	–	–	inactive	inactive	inactive	inactive	–	inactive	–	–	–	–
Nc1ccc(Cl)cc1N	inactive	28.2 µM (active)	inactive	–	inactive	inactive	inactive	inactive	–	–	–	–	–	–
[Cl-].[Cl-].[Hg+2]	inactive	–	inactive	–	inactive	inactive	inactive	inactive	–	inactive	–	–	–	–
CCOC(=O)[C@]1(c2ccccc2)Oc2ccccc2[C@@H]1N	inactive	33 µM (active)	inactive	–	inactive	inactive	–	–	–	–	–	–	49.5 µM (active)	59.5 µM (active)
